# Compound activity as filed in PubChem.
# ALR inh – inhibitors of human ALR sulfhydryl oxidase, primary screen, biochemical, H2O2 detection, HRP-luminol luminescence, single point. FAD-linked sulfhydryl oxidase ALR (Homo sapiens), P55789. inhibition, % (no concentration beside the values). 290,000 tested, 3.8% active. purified ALR, DTT oxidation;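 active = mean replicate inhibition above about 79%, with every replicate also reaching it, limit read from the data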
# Target sequence (P55789 whole entry, looked up): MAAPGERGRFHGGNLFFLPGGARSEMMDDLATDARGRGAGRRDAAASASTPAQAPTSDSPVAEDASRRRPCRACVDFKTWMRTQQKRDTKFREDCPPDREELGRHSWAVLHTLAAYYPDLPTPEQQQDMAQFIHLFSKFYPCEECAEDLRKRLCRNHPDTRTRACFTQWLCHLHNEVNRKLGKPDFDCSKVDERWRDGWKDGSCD
# Mot1-301 SUMO – yeast Mot1-301 growth rescue at high temperature, primary screen, SUMOylation pathway inhibitor project, S. cerevisiae, ATP luminescence, 38.5C; 320,000 tested, 1% active; growth rescue, % at 18.8 µM; AID 2716, 2010; S. cerevisiae Mot1-301 growth rescue; percent above DMSO median, 100 means doubled;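 active = every valid replicate shows activation above 250% relative to neutral control wells; inactive = the rest, any valid replicate at or below 250%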;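 note: OY570 slx delta 5 strain wells were the positive control but not used for scaling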
# NSD2 inh – NSD2 histone methyltransferase inhibitors, primary screen, biochemical, AlphaScreen, single concentration, set 2 | Histone-lysine N-methyltransferase NSD2 (Homo sapiens), O96028 | AID 743445, 2014 | NSD2 peptide methylation, 120 min | inhibition, % at 12.5 µM | 310,000 tested, 0.54% active; in the data active = inhibition above about 50%
# CDK5 inh – inhibitors of human CDK5/p35 kinase, primary screen, biochemical, single concentration; Cyclin-dependent kinase 5 (Homo sapiens) + Cyclin-dependent kinase 5 activator 1 (Homo …; Recombinant CDK5/p35, ADP-Glo luminescence, 60 min; inhibition, % at 10 µM; 330,000 tested, 0.01% active; AID 488839, 2010;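 active = highest replicate inhibition of at least 50% and at least 75% of replicates reaching 50%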;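 note: plate controls were DMSO neutral control for no effect and GW8510 at 10 µM for full effect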
# Casp6 inh – human caspase-6 inhibitors, primary screen, biochemical, VEID-R110 fluorescence, single point, set 2. P55212. purified caspase-6, Z-VEID-R110 cleavage fluorescence. inhibition, % at 12.5 µM. 350,000 tested, 0.53% active. AID 686996, 2013;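 active = mean inhibition across replicates at least about 35%, with every replicate also reaching that limit, limit read from the data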;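 note: 0% = median of neutral control wells and 100% = no fluorescence left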
# Target sequence (P55212 24-179 limits assumed): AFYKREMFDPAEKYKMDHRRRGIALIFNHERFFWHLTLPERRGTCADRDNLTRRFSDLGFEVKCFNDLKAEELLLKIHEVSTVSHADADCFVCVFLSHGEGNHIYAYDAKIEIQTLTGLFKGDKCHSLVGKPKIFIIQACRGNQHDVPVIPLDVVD
# Target sequence (P55212 194-293 limits assumed): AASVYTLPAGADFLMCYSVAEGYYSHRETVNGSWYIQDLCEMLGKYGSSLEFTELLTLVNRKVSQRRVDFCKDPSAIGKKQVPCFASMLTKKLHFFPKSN
# N-glyco inh – increase of ERlucT glycosylation luciferase signal, primary screen, N-linked glycosylation inhibitor project, D54 ERlucT cells, luminescence, set 2; D54 ERlucT glycosylation luciferase reporter, 24 h; percent of 100 nM tunicamycin response; reporter increase, % at 12.5 µM; AID 588692, 2011; 360,000 tested, 0.23% active;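 active = mean luciferase reporter signal, scaled so untreated is 0 and the glycosylation-blocking control 100, at or above a set limit in every replicate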;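 note: luciferase carries N-glycosylation sites so blocking glycosylation raises the light; 0% = median of neutral control wells and 100% = median of 100 nM tunicamycin wells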
# Alpha artifact – AlphaScreen signal interference with preloaded methylated product, dose response, artefact control for NSD2 inhibitor project, biochemical, cherry-picked samples | shares compounds with NSD2 inh | AlphaScreen artifact counterscreen, preloaded methylated H4 peptide | AC35, µM (top dose mostly 10 µM), for the others: top-dose activity change, negative = signal loss | 1,500 tested, 9.4% active | AID 1053174, 2014; call rule not given here
# The depositor's hits bear a star; ? = inconclusive; / = no result shown. In the library only some 3.9% were active in any assay of this set; here they are far more common.
SMILES,ALR inh,Mot1-301 SUMO,NSD2 inh,CDK5 inh,Casp6 inh,N-glyco inh,Alpha artifact
CC(CS(=O)(=O)c1ccc2c(c1)NC(=O)CS2)C(=O)NCc1ccccc1Cl (configuration not stated),-9,139,55*,-1,/,-3,-4%
CCN1C(=O)CC(N2CCC(C(=O)OC)CC2)C1=O (configuration not stated),2,1,0,1,/,0,/
COc1ccc(NC2=CC(c3cccc(OC)c3)N(c3ccc(OC)cc3)C2=O)cc1 (configuration not stated),-13,-2,52*,-1,/,-1,-8%
Nc1nonc1-c1nc2ccccc2n1CC(=O)N/N=C/c1ccc(-c2ccccc2C(=O)O)o1,11,8,63*,-1,60*,5,-2%
Cn1c(=O)cc(SCC(=O)N2CCOCC2)c2ccc(Cl)cc21,-10,-6,55*,0,/,3,0%
C[C@@H]1CN([C@@H](C)CO)C(=O)Cc2cc(NC(=O)CCCCCC(=O)Nc3ccccc3N)ccc2O[C@H]1CN(C)Cc1ccncc1,/,/,/,/,-4,/,/
CSc1nnc2c(n1)OC=Nc1ccc(Br)cc1-2,5,/,4,1,0,1,/
O=C(NNC(=S)Nc1ccccc1)c1ccco1,36,-13,119*,6,/,0,-3%
CCC(CO)N=CC1=C(O)CC(C)(C)CC1=O (configuration not stated),2,1,0,-1,/,0,/
C=CCOc1ccc(/C=C2\SC(=S)N(NS(=O)(=O)c3ccc(C)cc3)C2=O)cc1,-6,-5,55*,2,/,2,-14%
CCC1=NN2C(=N)/C(=C\c3ccc(SCc4ccco4)o3)C(=O)N=C2S1,?,8,103*,-3,/,0,-7%
CN(C[C@@H]1N[C@H](CO)[C@@H]1c1ccc(-c2ccccc2)cc1)C(=O)C1CCC1,/,/,/,/,2,/,/
CCN(CC)CCNC(=O)c1c(C)[nH]c(/C=C2\C(=O)Nc3ccc(F)cc32)c1C,/,/,50*,/,/,/,-14%
COc1ccc(-c2cn(CCN)c(-c3ccncc3)n2)cc1,0,-1,/,-9,-1,1,/
C/C(C=Nn1c(-c2ccc(F)cc2)n[nH]c1=S)=C/c1ccco1,/,/,61*,/,/,/,-4%
CCOC(=O)CN(C(=O)COc1nc(-c2ccccc2)cc(C)c1C#N)c1ccccc1,-10,-4,71*,1,1,1,-1%
COC(=O)CC1=NN(c2ccc(OC)cc2)C(=O)/C1=C\c1ccc(Cl)cc1,1,-5,55*,0,2,2,-2%
O=C(COc1ccccc1)N/N=C/c1sc(=O)n(Cc2cccc(C(=O)O)c2)c1Cl,96*,-13,62*,1,14,0,-3%
CCC(C)NC(=O)Nc1ccc2c(c1)N(C)C(=O)c1ccccc1S2 (configuration not stated),-3,-3,-1,0,/,-2,/
COc1cccc(NC(=O)N(C)C[C@@H]2OCc3ccccc3-c3c(n(C)c4ccccc34)C(=O)N([C@H](C)CO)C[C@H]2C)c1,/,/,/,/,1,/,/
Nc1nc(=S)c2ncn(C3OC(CO)C(O)C3O)c2[nH]1 (configuration not stated),9,-12,52*,3,/,66*,-9%
COc1ccc(/C=N/NC(=O)c2nn(-c3ccccc3)c(=O)c3c(N)scc23)cc1,-60,6,100*,1,/,5,-10%
C[C@@H]1CCCCO[C@H](CN(C)C(=O)Nc2cccc3ccccc23)[C@H](C)CN([C@H](C)CO)C(=O)c2cc(NS(=O)(=O)c3ccc(F)cc3)ccc2O1,/,/,/,/,-1,/,/
CN(C1=C(NC(=O)c2ccccc2)C(=O)c2ccccc2C1=O)C1CCS(=O)(=O)C1 (configuration not stated),/,-17,109*,2,78*,3,-3%
Cc1ccc2c(c1C)-c1c(ccc(C)c1C)C(=O)C2=O,/,/,85*,2,8,-15,-8%
SMILES,ALR inh,Mot1-301 SUMO,NSD2 inh,CDK5 inh,Casp6 inh,N-glyco inh,Alpha artifact
COC(=O)c1ccc(-c2ccc(C(c3c(C)[nH][nH]c3=O)c3c(C)[nH][nH]c3=O)o2)cc1,-11,-7,53*,-2,40*,4,-1%
C[C@H]1CN([C@@H](C)CO)C(=O)c2cc(C3=CCCC3)cnc2O[C@@H]1CN(C)C(=O)Cc1ccncc1,/,/,/,/,0,/,/
Cc1cccc(NC(=O)CSCC(=O)NCc2cccc(C(F)(F)F)c2)c1,6,1,98*,-1,-3,3,1%
O=C(O)c1ccc(S(=O)(=O)NN=Cc2c[nH]c3ccccc23)cc1,/,/,/,/,1,2,/
COC(=O)CCCC(=O)NC1CC(C)(C)Cc2c1cnn2-c1ccc(C)cc1 (configuration not stated),0,10,55*,-1,-1,1,-1%
Cn1cnc(S(=O)(=O)N2C[C@@H](O)COC[C@@H]3O[C@@H](CC(=O)NCc4cc(F)cc(F)c4)CC[C@H]32)c1,/,/,/,/,1,/,/
Nc1cc(C(=O)OCC(=O)N2CCN(C(=O)COC(=O)c3ccc(Cl)c(N)c3)CC2)ccc1Cl,/,/,-2,2,1,0,/
CC1C/C(=C\c2cccnc2)C(=O)/C(=C/c2cccnc2)C1 (configuration not stated),96*,-31,58*,0,/,-21,-8%
CCn1c(SCC(=O)Nc2nccs2)nnc1C1CC1,1,-8,-2,0,2,2,/
Cc1cc(F)c(F)c(C(=O)N2C(C)CCCC2C)c1Cl (configuration not stated),0,-2,58*,0,-3,-1,2%
Cc1ccc(S(=O)(=O)Nc2cccc3c2O[C@H](CN(C)C(=O)Nc2ccc(F)cc2)[C@@H](C)CN([C@H](C)CO)C3=O)cc1,/,/,/,/,3,/,/
COc1ccccc1OCCOc1ccc(/C=C2\C(=N)N3N=C(S(C)(=O)=O)SC3=NC2=O)cc1,/,-34,71*,2,1,-1,-7%
O=C(CCCN1C(=O)/C(=C/c2ccccc2)SC1=S)Nc1ccc(C(=O)O)c(O)c1,4,-6,55*,-1,25,3,-7%
C[C@H](CO)N1C[C@H](C)[C@@H](CN(C)Cc2ccccc2)Oc2ncc(Br)cc2C1=O,/,/,/,/,2,/,/
O=C(NCCCN1CCCC1=O)Nc1ccc(Cl)cc1Cl,-11,199,50*,0,1,1,0%
CC(=O)c1ccc(N2CCN(C(=O)C3(S(=O)(=O)c4ccc(Cl)cc4)CC3)CC2)cc1,-1,10,-7,0,/,1,/
